From the supplement of paper PMC11732987, “Enantioselective OTUD7B fragment discovery through chemoproteomics screening and high-throughput optimisation” (Communications Chemistry, 2025)

Columns and labels:
Test in all cases: log2 ratio of Biotin-Ahx-Ub-VS probe labelling (fragment/DMSO); higher = less target engagement (more negative = stronger competition), active = hit call of the paper (q ≤ 0.05, log2 ratio ≤ -1)
Settings in all cases: compound concentration: 200 uM; treatment time: 3 h
USP42 = biological target: T1, USP42 (UniProt Q9H9J4)
T1 sequence (whole entry): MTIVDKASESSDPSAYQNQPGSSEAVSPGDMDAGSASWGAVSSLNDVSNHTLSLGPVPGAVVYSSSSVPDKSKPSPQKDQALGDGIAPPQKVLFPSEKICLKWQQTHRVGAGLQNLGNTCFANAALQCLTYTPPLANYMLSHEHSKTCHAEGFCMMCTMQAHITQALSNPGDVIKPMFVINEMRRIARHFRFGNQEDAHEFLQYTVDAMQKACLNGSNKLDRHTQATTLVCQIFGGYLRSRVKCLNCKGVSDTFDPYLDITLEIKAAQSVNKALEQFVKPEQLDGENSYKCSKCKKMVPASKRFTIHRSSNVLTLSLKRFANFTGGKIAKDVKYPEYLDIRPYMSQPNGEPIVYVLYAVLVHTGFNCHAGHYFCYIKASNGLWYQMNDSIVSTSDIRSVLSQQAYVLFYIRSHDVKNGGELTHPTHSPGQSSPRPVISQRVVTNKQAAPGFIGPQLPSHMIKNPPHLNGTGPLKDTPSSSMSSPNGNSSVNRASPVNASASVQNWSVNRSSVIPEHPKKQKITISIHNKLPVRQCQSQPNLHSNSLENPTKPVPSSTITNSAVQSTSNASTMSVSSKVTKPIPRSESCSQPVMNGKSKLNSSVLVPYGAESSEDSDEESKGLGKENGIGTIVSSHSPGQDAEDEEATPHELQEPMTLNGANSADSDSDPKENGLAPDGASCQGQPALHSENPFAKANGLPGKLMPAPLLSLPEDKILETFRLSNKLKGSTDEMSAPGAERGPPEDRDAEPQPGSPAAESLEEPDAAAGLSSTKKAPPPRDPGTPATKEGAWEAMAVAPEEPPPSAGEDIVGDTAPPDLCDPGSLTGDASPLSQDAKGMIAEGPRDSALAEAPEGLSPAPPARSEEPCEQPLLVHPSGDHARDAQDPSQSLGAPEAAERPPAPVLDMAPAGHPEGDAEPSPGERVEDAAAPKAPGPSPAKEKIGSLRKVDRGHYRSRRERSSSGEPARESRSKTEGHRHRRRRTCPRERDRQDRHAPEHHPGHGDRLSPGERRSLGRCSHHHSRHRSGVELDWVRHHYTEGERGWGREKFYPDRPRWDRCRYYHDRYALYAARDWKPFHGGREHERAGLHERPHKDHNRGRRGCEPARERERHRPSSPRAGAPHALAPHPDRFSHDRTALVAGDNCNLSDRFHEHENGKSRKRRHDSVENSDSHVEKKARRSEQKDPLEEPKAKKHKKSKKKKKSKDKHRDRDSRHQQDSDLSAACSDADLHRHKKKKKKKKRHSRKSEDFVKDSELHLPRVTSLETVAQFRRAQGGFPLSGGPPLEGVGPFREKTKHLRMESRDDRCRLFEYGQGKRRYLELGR
In short: (§1)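 Using Biotin-Ahx-Ub-VS at 0.5 µM final for 1 h, DUBs were labelled in HEK293T lysate (495 µg per sample) that had first been treated in triplicate with fragment at 200 µM or vehicle for 3 h. NeutrAvidin enrichment, LysC and trypsin digestion and diaPASEF LC-MS/MS followed. Spectronaut label-free quantities were global-median-normalised. Values are average log2 fragment/vehicle ratios by unpaired t-test, using proteins with ≥2 unique peptides.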

USP46 = USP46 (UniProt P62068)
Chain of USP46 (P62068 whole entry): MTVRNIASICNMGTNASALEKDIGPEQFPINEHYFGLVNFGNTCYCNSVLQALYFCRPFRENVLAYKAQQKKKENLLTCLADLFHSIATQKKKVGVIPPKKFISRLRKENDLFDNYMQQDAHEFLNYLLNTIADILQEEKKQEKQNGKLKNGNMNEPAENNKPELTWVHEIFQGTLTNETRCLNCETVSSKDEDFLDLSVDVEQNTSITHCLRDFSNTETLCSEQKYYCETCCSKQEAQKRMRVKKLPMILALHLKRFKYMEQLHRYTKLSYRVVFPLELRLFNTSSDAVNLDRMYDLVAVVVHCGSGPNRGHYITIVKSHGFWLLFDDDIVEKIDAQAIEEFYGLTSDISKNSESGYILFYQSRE
In short: as §1

USP47 = biological target: T2, USP47 (UniProt Q96K76)
T2 sequence (whole entry): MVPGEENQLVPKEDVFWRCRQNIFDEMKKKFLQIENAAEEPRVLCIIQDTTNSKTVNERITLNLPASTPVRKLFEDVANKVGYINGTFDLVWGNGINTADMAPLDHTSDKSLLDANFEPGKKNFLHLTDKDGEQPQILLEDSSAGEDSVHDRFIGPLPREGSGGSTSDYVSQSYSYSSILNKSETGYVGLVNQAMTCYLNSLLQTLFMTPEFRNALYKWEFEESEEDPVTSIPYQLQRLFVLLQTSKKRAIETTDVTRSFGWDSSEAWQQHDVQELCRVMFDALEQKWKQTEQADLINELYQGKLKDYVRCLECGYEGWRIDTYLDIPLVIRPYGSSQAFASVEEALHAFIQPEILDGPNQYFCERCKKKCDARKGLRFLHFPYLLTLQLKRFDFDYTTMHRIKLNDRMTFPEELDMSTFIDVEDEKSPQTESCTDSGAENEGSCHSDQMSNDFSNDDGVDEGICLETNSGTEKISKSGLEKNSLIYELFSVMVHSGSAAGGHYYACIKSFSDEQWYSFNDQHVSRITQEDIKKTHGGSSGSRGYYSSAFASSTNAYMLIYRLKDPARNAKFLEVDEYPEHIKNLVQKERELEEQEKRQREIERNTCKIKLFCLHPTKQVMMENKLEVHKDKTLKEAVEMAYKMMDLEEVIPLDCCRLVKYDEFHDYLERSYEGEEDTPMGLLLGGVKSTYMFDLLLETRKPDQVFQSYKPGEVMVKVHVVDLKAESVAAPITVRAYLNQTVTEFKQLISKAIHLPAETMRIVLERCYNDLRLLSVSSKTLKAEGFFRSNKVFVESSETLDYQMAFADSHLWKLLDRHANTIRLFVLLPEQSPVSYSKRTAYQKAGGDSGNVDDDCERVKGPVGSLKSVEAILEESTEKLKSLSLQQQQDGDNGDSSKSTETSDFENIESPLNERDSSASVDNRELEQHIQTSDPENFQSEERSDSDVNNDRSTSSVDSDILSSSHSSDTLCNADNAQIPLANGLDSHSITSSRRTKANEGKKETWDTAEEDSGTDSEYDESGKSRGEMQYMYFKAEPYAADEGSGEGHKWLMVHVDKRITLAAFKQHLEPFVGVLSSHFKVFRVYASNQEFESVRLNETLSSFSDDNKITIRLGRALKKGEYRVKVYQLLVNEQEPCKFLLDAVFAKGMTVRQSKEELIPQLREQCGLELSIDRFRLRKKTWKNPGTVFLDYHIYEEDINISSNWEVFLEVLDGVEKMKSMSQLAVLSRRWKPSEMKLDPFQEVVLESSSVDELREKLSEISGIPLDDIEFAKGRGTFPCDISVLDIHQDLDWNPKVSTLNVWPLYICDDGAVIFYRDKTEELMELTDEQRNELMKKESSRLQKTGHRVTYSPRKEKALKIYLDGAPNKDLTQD
In short: as §1

USP48 = biological target: T3, USP48 (UniProt Q86UV5)
T3 sequence (whole entry): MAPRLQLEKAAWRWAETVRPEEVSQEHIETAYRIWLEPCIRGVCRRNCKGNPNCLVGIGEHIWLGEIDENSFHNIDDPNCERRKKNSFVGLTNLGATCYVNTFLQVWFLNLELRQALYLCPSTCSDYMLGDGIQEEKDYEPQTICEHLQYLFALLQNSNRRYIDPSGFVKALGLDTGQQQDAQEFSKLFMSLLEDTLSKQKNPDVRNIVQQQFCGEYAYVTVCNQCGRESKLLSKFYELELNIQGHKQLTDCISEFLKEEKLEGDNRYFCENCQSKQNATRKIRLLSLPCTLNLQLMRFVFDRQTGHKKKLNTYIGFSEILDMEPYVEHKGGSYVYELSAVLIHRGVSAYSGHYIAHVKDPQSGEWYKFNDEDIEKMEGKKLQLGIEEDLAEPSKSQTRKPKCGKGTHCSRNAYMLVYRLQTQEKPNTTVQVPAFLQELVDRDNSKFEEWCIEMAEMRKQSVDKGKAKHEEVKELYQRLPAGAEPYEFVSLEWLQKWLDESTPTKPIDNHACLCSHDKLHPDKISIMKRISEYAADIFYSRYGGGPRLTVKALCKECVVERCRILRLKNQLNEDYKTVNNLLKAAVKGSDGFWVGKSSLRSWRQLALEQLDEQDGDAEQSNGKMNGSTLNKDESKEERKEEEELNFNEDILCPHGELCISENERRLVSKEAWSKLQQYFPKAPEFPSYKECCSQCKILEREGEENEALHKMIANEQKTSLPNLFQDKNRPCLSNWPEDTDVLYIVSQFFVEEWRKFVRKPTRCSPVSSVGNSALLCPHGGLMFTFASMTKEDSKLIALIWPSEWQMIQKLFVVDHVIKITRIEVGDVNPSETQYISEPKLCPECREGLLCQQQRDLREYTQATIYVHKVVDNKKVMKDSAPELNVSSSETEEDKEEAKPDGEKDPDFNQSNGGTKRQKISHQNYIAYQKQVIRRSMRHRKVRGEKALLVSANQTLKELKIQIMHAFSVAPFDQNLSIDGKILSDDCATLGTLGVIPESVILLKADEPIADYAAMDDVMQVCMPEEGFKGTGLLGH
In short: as §1

USP5 = biological target: T4, USP5 (UniProt P45974)
T4 sequence (whole entry): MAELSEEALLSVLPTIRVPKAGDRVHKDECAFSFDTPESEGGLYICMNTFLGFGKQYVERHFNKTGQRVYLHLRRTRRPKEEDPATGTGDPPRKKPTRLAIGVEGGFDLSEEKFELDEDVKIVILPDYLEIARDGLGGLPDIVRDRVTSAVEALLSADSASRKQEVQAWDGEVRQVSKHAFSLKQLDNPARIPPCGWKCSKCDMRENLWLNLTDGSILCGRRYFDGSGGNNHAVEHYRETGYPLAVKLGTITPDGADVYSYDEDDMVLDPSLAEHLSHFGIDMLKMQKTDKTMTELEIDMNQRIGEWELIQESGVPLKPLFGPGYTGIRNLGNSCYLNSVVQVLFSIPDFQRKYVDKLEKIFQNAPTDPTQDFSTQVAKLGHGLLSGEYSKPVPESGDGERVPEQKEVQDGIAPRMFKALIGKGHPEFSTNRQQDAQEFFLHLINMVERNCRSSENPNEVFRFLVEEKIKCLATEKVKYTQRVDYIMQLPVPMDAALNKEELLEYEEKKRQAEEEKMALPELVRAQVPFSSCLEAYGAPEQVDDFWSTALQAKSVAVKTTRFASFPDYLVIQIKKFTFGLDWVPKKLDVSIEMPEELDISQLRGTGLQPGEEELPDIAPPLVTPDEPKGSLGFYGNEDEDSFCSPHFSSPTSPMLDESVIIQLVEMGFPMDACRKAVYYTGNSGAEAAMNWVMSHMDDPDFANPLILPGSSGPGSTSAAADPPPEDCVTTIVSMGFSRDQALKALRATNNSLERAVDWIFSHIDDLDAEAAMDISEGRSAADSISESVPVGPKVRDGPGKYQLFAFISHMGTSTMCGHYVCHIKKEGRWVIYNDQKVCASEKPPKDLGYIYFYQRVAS
In short: as §1

USP54 = USP54 (UniProt Q70EL1)
Chain of USP54 (Q70EL1 whole entry): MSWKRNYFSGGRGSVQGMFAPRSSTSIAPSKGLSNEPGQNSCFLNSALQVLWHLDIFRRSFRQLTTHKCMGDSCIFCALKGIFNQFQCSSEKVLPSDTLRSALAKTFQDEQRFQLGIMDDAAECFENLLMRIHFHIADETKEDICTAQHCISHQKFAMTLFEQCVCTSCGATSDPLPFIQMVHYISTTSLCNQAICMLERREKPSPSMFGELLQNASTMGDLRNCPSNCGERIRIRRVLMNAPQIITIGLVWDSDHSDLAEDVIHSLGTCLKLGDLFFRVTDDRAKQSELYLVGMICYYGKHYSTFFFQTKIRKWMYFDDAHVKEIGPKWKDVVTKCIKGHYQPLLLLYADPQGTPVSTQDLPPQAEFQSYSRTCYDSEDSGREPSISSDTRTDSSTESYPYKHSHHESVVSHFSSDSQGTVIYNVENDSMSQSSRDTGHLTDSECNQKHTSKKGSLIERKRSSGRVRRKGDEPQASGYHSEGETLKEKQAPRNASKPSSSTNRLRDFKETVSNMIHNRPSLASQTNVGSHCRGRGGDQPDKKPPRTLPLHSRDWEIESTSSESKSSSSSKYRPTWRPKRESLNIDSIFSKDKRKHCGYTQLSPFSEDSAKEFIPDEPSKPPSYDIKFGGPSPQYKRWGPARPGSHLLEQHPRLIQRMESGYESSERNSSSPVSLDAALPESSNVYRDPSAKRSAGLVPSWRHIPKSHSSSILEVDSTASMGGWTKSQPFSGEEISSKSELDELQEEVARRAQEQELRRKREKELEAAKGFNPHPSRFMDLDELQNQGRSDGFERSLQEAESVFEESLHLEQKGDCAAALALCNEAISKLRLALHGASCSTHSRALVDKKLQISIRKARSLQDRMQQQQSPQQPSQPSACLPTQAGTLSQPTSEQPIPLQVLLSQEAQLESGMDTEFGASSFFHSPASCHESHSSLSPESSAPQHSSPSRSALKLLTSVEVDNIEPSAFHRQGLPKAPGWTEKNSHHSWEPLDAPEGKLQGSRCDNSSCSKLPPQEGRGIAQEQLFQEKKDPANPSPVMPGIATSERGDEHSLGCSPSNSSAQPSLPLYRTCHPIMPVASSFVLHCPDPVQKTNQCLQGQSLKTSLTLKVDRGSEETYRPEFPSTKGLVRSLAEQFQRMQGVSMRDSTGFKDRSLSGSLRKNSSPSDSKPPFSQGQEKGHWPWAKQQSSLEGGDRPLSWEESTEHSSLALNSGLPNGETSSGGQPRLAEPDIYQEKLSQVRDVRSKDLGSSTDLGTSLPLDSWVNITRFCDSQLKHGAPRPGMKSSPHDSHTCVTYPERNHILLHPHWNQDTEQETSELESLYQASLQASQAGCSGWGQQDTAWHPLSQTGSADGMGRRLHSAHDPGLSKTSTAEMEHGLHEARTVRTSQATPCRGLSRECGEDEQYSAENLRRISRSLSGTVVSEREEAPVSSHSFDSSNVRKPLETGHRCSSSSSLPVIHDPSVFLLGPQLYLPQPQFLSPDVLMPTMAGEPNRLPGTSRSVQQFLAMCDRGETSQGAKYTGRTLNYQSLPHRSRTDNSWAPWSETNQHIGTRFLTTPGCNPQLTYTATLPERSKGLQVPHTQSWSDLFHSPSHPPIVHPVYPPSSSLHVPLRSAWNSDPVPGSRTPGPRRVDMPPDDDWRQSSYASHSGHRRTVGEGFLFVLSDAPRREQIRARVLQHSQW
In short: as §1

USP7 = USP7 (UniProt Q93009)
Chain of USP7 (Q93009 whole entry, looked up): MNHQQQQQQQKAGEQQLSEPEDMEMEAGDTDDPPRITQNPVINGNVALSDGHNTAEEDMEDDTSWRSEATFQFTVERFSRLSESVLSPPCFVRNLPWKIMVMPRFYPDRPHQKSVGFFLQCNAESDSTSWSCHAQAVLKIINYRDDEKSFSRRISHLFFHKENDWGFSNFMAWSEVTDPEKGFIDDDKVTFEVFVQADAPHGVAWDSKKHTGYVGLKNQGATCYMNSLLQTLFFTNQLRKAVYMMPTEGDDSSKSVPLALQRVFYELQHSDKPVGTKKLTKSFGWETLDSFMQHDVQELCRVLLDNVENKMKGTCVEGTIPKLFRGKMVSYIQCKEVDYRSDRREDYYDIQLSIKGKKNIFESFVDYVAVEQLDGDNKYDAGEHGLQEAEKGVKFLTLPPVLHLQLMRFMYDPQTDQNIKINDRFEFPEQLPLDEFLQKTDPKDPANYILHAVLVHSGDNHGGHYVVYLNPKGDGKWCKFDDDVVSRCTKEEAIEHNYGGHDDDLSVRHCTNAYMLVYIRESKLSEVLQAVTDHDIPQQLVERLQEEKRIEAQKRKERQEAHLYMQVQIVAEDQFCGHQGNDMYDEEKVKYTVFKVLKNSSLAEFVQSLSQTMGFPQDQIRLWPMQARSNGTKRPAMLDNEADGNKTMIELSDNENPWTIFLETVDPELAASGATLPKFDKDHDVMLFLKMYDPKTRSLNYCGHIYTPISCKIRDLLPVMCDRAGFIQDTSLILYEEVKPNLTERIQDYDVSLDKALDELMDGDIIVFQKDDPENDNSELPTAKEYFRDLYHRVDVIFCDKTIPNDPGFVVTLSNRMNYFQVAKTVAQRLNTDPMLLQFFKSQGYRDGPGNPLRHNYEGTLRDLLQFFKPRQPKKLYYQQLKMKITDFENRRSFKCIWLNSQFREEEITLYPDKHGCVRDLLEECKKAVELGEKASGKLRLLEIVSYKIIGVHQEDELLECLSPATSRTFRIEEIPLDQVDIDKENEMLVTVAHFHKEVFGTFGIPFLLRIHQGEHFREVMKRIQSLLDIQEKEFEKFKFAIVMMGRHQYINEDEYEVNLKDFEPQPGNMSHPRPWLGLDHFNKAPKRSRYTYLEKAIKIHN
In short: as §1

USP8 = biological target: T5, USP8 (UniProt P40818)
T5 sequence (whole entry): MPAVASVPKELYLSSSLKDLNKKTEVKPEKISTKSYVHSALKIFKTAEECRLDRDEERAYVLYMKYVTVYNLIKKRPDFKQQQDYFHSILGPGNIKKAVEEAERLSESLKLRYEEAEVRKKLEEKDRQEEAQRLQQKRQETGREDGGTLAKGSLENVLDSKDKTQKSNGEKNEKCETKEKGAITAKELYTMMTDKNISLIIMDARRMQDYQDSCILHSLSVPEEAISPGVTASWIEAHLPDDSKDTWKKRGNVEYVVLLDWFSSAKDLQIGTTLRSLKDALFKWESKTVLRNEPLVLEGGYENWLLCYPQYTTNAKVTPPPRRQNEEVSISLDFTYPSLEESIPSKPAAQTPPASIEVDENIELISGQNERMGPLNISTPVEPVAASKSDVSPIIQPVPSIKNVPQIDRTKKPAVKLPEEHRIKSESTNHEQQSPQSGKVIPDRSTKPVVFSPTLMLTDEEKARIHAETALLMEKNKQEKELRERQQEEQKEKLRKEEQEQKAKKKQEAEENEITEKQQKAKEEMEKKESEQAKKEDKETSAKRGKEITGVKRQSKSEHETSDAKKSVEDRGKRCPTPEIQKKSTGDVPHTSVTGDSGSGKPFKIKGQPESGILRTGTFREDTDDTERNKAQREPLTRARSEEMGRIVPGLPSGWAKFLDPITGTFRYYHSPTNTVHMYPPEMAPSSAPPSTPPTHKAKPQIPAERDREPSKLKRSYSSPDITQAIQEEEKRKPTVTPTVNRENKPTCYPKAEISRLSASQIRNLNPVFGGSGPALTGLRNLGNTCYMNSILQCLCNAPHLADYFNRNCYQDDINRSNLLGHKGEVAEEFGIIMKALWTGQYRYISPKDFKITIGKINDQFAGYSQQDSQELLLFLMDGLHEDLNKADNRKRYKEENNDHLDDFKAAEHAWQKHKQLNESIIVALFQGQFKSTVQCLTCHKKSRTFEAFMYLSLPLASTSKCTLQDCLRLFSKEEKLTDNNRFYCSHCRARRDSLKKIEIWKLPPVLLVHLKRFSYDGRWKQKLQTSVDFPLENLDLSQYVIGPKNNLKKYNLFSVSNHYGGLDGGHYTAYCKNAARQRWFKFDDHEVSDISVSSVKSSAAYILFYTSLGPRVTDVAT
In short: as §1

USP9X = USP9X (UniProt Q93008)
In short: as §1

UniProt O00487 = biological target: UniProt O00487
Chain of UniProt O00487 (O00487 whole entry): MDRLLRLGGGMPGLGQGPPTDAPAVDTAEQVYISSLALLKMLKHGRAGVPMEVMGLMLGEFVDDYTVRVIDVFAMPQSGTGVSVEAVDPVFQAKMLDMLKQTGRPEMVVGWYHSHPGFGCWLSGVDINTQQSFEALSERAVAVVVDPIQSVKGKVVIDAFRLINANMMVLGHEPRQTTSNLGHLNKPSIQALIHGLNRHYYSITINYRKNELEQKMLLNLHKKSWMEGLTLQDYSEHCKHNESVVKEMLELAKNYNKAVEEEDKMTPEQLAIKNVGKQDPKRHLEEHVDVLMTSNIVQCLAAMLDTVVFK
In short: as §1

Measured: log2 ratio of Biotin-Ahx-Ub-VS probe labelling

COCC1C=CCCN1C(=O)CCl (stereo not given)
inactive: USP42 -0.485 | USP46 0.0708 | USP47 -0.789 | USP48 -0.152 | USP5 0.0548 | USP54 0.237 | USP7 -0.21 | USP8 -0.0182 | USP9X -0.16 | UniProt O00487 -0.0987

Cc1cccn2cc(CCNC(=O)CCl)nc12.Cl
inactive: USP42 0.274 | USP46 -0.16 | USP47 0.127 | USP48 -0.182 | USP5 -0.331 | USP54 0.0379 | USP7 -0.51 | USP8 -0.181 | USP9X -0.145 | UniProt O00487 -0.197

Cc1ccc(CC(NC(=O)CCl)c2ccccn2)cc1.Cl (stereo not given)
inactive: USP42 -0.109 | USP46 0.168 | USP47 0.0361 | USP48 0.0528 | USP5 -0.125 | USP54 0.195 | USP7 -0.0773 | USP8 0.0199 | USP9X 0.139 | UniProt O00487 0.244

CC(NC(=O)CCl)c1cccc(Cl)c1 (stereo not given)
inactive: USP42 -0.459 | USP46 -0.115 | USP47 -0.252 | USP48 -0.283 | USP5 0.0893 | USP54 0.882 | USP7 -0.385 | USP8 -0.413 | USP9X -0.388 | UniProt O00487 -0.18
